Experimental data from PubChem BioAssay AID1159580 (chemical genetic matrix, 2015).
Among all 5,500 compounds or so, about 2,000 (36%) were called active. Another 18% or so got no clear call; they are omitted. No stated cut-off is given here; in the data, active means normalized growth mostly below about 0.91 (no sharp cut-off); inconclusive means no clear call, values can overlap the other calls; inactive means mostly above about 0.92. The list shows a part of the results.

Assay: chemical genetic growth profiling, strain panel (AID 1159580);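 further: tested at 20 µM; growth read once vehicle control cultures reached saturation at 30 °C; 1 = growth at the plate median or of vehicle wells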
Settings: growth OD

Measured: normalized growth

O=c1[nH]c(=O)n(C2C[C@@H](O)[C@@H](CO)O2)cc1F (stereo partly drawn)
inactive: S. cerevisiae deletion strains, locus YJR066W, strain TOR1, stronger effect = lower value 0.932 | S. cerevisiae deletion strains, locus YKL009W, strain mrt4, stronger effect = lower value 1.04 | S. cerevisiae deletion strains, locus YKL068W, stronger effect = lower value 1 | S. cerevisiae deletion strains, locus YKL085W, strain MDH1 (second series), stronger effect = lower value 0.996 | S. cerevisiae deletion strains, locus YKL085W, strain MDH1, stronger effect = lower value 0.996 | S. cerevisiae deletion strains, locus YKL160W, strain elf1, stronger effect = lower value 1 | S. cerevisiae deletion strains, locus YKR001C, strain vps1, stronger effect = lower value 1.01 | S. cerevisiae deletion strains, locus YKR026C, strain gcn3, stronger effect = lower value 0.978 | S. cerevisiae deletion strains, locus YKR091W, strain srl3, stronger effect = lower value 0.995 | S. cerevisiae deletion strains, locus YLL001W, strain dnm1, stronger effect = lower value 0.992 | S. cerevisiae deletion strains, locus YLL026W, stronger effect = lower value 0.985 | S. cerevisiae deletion strains, locus YLL041C, strain sdh2, stronger effect = lower value 0.984 | S. cerevisiae deletion strains, locus YLR027C, strain aat2, stronger effect = lower value 0.994 | S. cerevisiae deletion strains, locus YLR039C, strain RIC1, stronger effect = lower value 1.04 | S. cerevisiae deletion strains, locus YLR058C, strain SHM2, stronger effect = lower value 1.02 | S. cerevisiae deletion strains, locus YLR102C, strain apc9, stronger effect = lower value 1.01 | S. cerevisiae deletion strains, locus YLR113W, strain HOG1, stronger effect = lower value 0.986 | S. cerevisiae deletion strains, locus YLR221C, strain rsa3, stronger effect = lower value 1.01 | S. cerevisiae deletion strains, locus YLR258W, strain gsy2, stronger effect = lower value 1.01 | S. cerevisiae deletion strains, locus YLR262C, strain YPT6 (second series), stronger effect = lower value 1.02 | S. cerevisiae deletion strains, locus YLR262C, strain YPT6, stronger effect = lower value 1.04 | S. cerevisiae deletion strains, locus YLR268W, strain sec22, stronger effect = lower value 1.03 | S. cerevisiae deletion strains, locus YLR320W, strain mms22, stronger effect = lower value 1.01 | S. cerevisiae deletion strains, locus YLR330W, strain CHS5, stronger effect = lower value 1.01 | S. cerevisiae deletion strains, locus YLR342W, strain FKS1 (second series), stronger effect = lower value 1.02 | S. cerevisiae deletion strains, locus YLR342W, strain FKS1, stronger effect = lower value 1.01 | S. cerevisiae deletion strains, locus YLR357W, strain rsc2, stronger effect = lower value 0.974 | S. cerevisiae deletion strains, locus YLR370C, strain arc18, stronger effect = lower value 1 | S. cerevisiae deletion strains, locus YLR371W, strain rom2, stronger effect = lower value 1.02 | S. cerevisiae deletion strains, locus YLR384C, strain iki3, stronger effect = lower value 0.982 | S. cerevisiae deletion strains, locus YLR418C, strain cdc73, stronger effect = lower value 1.02 | S. cerevisiae deletion strains, locus YML016C, strain PPZ1, stronger effect = lower value 1.01 | S. cerevisiae deletion strains, locus YML032C, strain rad52, stronger effect = lower value 1 | S. cerevisiae deletion strains, locus YML120C, strain ndi1, stronger effect = lower value 0.984 | S. cerevisiae deletion strains, locus YML124C, strain tub3, stronger effect = lower value 1.01 | S. cerevisiae deletion strains, locus YMR058W, strain fet3, stronger effect = lower value 0.986 | S. cerevisiae deletion strains, locus YMR078C, strain ctf18, stronger effect = lower value 1.01 | S. cerevisiae deletion strains, locus YMR125W, strain sto1, stronger effect = lower value 0.985 | S. cerevisiae deletion strains, locus YMR129W, stronger effect = lower value 0.999 | S. cerevisiae deletion strains, locus YMR205C, strain PFK2, stronger effect = lower value 1.01 | S. cerevisiae deletion strains, locus YMR223W, strain ubp8, stronger effect = lower value 1 | S. cerevisiae deletion strains, locus YMR231W, strain pep5, stronger effect = lower value 1.01 | S. cerevisiae deletion strains, locus YMR263W, strain SAP30, stronger effect = lower value 1.05 | S. cerevisiae deletion strains, locus YMR307W, strain GAS1, stronger effect = lower value 1.05 | S. cerevisiae deletion strains, locus YNL067W, strain RPL9B, stronger effect = lower value 1.06 | S. cerevisiae deletion strains, locus YNL071W, strain lat1, stronger effect = lower value 0.993 | S. cerevisiae deletion strains, locus YNL153C, strain GIM3, stronger effect = lower value 1.04 | S. cerevisiae deletion strains, locus YNL183C, strain NPR1, stronger effect = lower value 0.93 | S. cerevisiae deletion strains, locus YNL209W, strain ssb2, stronger effect = lower value 0.987 | S. cerevisiae deletion strains, locus YNL233W, strain BNI4, stronger effect = lower value 1.05 | S. cerevisiae deletion strains, locus YNL248C, strain rpa49, stronger effect = lower value 0.973 | S. cerevisiae deletion strains, locus YNL250W, strain rad50, stronger effect = lower value 1 | S. cerevisiae deletion strains, locus YNL271C, strain bni1, stronger effect = lower value 1.01 | S. cerevisiae deletion strains, locus YNL298W, strain CLA4, stronger effect = lower value 0.996 | S. cerevisiae deletion strains, locus YNL307C, strain MCK1, stronger effect = lower value 1.02 | S. cerevisiae deletion strains, locus YNL322C, strain KRE1 (second series), stronger effect = lower value 0.999 | S. cerevisiae deletion strains, locus YNL322C, strain KRE1, stronger effect = lower value 1 | S. cerevisiae deletion strains, locus YNR049C, strain mso1, stronger effect = lower value 0.982 | S. cerevisiae deletion strains, locus YNR052C, strain pop2, stronger effect = lower value 1.01 | S. cerevisiae deletion strains, locus YOL012C, strain htz1 1.63 | S. cerevisiae deletion strains, locus YOL147C, strain pex11, stronger effect = lower value 1.02 | S. cerevisiae deletion strains, locus YOR001W, strain rrp6, stronger effect = lower value 0.987 | S. cerevisiae deletion strains, locus YOR061W, strain CKA2, stronger effect = lower value 1.01 | S. cerevisiae deletion strains, locus YOR069W, strain VPS5, stronger effect = lower value 1.01 | S. cerevisiae deletion strains, locus YOR070C, strain gyp1, stronger effect = lower value 1.01 | S. cerevisiae deletion strains, locus YOR080W, strain dia2, stronger effect = lower value 1 | S. cerevisiae deletion strains, locus YOR083W, strain WHI5, stronger effect = lower value 1.01 | S. cerevisiae deletion strains, locus YOR106W, strain vam3, stronger effect = lower value 0.996 | S. cerevisiae deletion strains, locus YOR136W, strain idh2, stronger effect = lower value 1.02 | S. cerevisiae deletion strains, locus YOR144C, strain elg1, stronger effect = lower value 1.01 | S. cerevisiae deletion strains, locus YOR184W, strain ser1, stronger effect = lower value 1.02 | S. cerevisiae deletion strains, locus YOR231W, strain MKK1, stronger effect = lower value 0.98 | S. cerevisiae deletion strains, locus YOR265W, strain rbl2, stronger effect = lower value 1.01 | S. cerevisiae deletion strains, locus YOR270C, strain vph1, stronger effect = lower value 0.994 | S. cerevisiae deletion strains, locus YOR290C, strain snf2, stronger effect = lower value 0.989 | S. cerevisiae deletion strains, locus YOR316C, strain cot1, stronger effect = lower value 1.02 | S. cerevisiae deletion strains, locus YPL051W, strain arl3, stronger effect = lower value 1.02 | S. cerevisiae deletion strains, locus YPL078C, strain atp4, stronger effect = lower value 0.976 | S. cerevisiae deletion strains, locus YPL106C, strain sse1, stronger effect = lower value 1.01 | S. cerevisiae deletion strains, locus YPL240C, strain hsp82, stronger effect = lower value 0.987 | S. cerevisiae deletion strains, locus YPL241C, strain CIN2, stronger effect = lower value 1 | S. cerevisiae deletion strains, locus YPL256C, strain CLN2, stronger effect = lower value 0.957 | S. cerevisiae deletion strains, locus YPR119W, strain clb2, stronger effect = lower value 1.01 | S. cerevisiae deletion strains, locus YPR141C, strain kar3, stronger effect = lower value 1.01 | S. cerevisiae deletion strains, locus YPR163C, strain tif3, stronger effect = lower value 1.01 | S. cerevisiae deletion strains, locus YPR167C, strain met16, stronger effect = lower value 1.02 | S. cerevisiae deletion strains, strain wtn01, stronger effect = lower value 0.996 | S. cerevisiae strains, strain wild type, stronger effect = lower value 1.01
